From PubChem BioAssay AID588742 (Southern Research Specialized Biocontainment Screening …, 2011) come the findings set out here.

Screen size: about 1,800 compounds; about 410 (23%) were called active. A selection follows. Potency and affinity values are given separately. Values without a mark were called inactive. No rule for the calls is given here.

The nature of this assay: Vero cell cytotoxicity, cytotoxicity control for flavivirus capping enzyme inhibitors (AID 588742). To be noted: Vero cells viability, cytotoxicity counter-screen; series mostly up to 40 µM; viability: at the top concentration.
Turning to `Cc1ccc(C2c3sc(=O)[nH]c3SC3C(=O)NC(=O)C32)cc1` (stereo unspecified), the “viability” value was 98.6%.
On to `COc1cccc(/C=C2\SC(=S)N(NS(=O)(=O)c3ccc(C)cc3)C2=O)c1OC`, for which the “viability” value was 86.8%.
In the case of `CC1(C)CC(=O)C(C(c2ccc(Br)cc2)C2C(=O)CC(C)(C)CC2=O)C(=O)C1` it was 96.5%.
With `CC1=NN(Cc2ccccc2)C(=O)C1C(c1ccccc1)C(C#N)C#N` (stereo unspecified), the “viability” value is 88.9%.
In the case of `CCOc1ccccc1NC(=O)CN1C(=O)COc2ccc(S(=O)(=O)N3CCOCC3)cc21` it was 101%; in that of `Cc1cc(OCC(=O)NC2CCN(Cc3ccccc3)CC2)c2c(C)c(C)c(=O)oc2c1`, 101%; in that of `O=C1/C(=C/c2ccc(C(=O)O)cc2)CCC/C1=C\c1ccc(C(=O)O)cc1`, 114%.
On to `O=C1ON=C(c2cccc([N+](=O)[O-])c2)/C1=C/c1ccc(O)cc1`, for which the “viability” value is 80.4%.
Then `O=C(O)c1cccc(N2C(=O)C=CC2=O)c1`, with 107%; and `Cc1ccc([C@H]2C(C(=O)O)=CC[C@@H](c3ccc(Cl)c(Cl)c3)N2S(=O)(=O)c2ccc(C)cc2)cc1`, with 84.2%; and `O=C(COc1ccccc1/C=C\c1[nH]c(=O)[nH]c(=O)c1[N+](=O)[O-])Nc1ccccc1`, with 109%.
`CCOC(=O)CC1=NN(c2ccccc2)C(=O)/C1=C\c1ccc(OC)cc1OC`: the “viability” value was 94.6%.
On to `CCOC(=O)c1c2c(c(=S)n(-c3ccccc3)c1N)CCC2`, for which the “viability” value is 82.2%.
`O=S(=O)(Nc1nc(-c2sccc2Cl)cs1)c1cc(Cl)ccc1Cl`: the “viability” value was 99.7%.
In the case of `Fc1cccc(Cl)c1CNc1ccc(N2CCCC2)cc1`, the “viability” value is 84.4%.
Then `CCN1C(=NCc2ccccc2)N[C@@H](c2ccccc2)[C@H](C(=O)OC)[C@H]1C`, with 97.6%.
In the case of `O=C(Cc1ccc(Br)cc1)Nc1ccc2[nH]ncc2c1` it was 90.6%; in that of `CN(CCO)c1cc(Sc2nc3ccccc3s2)c2nonc2c1[N+](=O)[O-]`, 98.6%.
For the molecule `O=c1cc(-c2ccccc2)[nH]c2[nH]n(-c3ccccc3)c(=O)c12`, the “viability” value is 97%.
In the case of `O=C(O)c1ccc(Cl)c(S(=O)(=O)Nc2ccccc2C(=O)Nc2ccc(Cl)cc2)c1` it was 94.1%.
In the case of `Cc1ccc(C)c(S(=O)(=O)Nc2ccccc2C(=O)Nc2ccc(S(=O)(=O)Nc3ncccn3)cc2)c1` it was 102%; in that of `CC(=C\c1ccccc1)/C=C1/SC(=S)N(C(C(=O)O)C(C)C)C1=O` (stereo unspecified), 99.2%.
With `CCN(CC)S(=O)(=O)c1cccc(C(=O)N/N=C/c2ccc(O)c(O)c2O)c1`, the “viability” value was 99.8%.
Turning to `Cc1cc(C(=O)N/N=C/c2ccc(O)c(O)c2O)c(C)n1-c1ccccc1`, the “viability” value is 85%.
In the case of `Oc1ccc(/C=N/N2CCCCC2)c(O)c1O`, the “viability” value was 96%.
`Oc1cccc(/C=N/N=C/c2cccc(O)c2O)c1O`: the “viability” value was 86.5%.
Then `O=C1N=c2ccccc2=C1c1sc(=S)n(NC(=O)c2cccc(O)c2)c1O`, with 99.3%; and `CC1=NN(c2ccc(C)cc2C)C(=O)C1C(c1ccccc1)C1C(=O)N(c2ccc(C)cc2C)N=C1C` (stereo unspecified), with 92.2%; and `O=C(O)c1ccccc1-c1ccccc1C(=O)Nc1ccc2c(c1)oc(=O)c1ccccc12`, with 108%.
On to `Cc1cc(C)c(C(=O)COc2cccnc2[N+](=O)[O-])cc1C`, for which the “viability” value is 99%.
Regarding `Nc1scc2c(C(=O)N/N=C/c3ccc(Cl)cc3)nn(-c3ccccc3)c(=O)c12`, the “viability” value is 94%.
Then `COc1ccc(/C=N/NC(=O)c2nn(-c3ccccc3)c(=O)c3c(N)scc23)cc1`, with 94%.
Then `Cc1[nH]c(=O)c(C#N)c(C)c1CCC(=O)Nc1cc(S(C)(=O)=O)ccc1Cl`, with 105%; and `N#Cc1c([N+](=O)[O-])cc([N+](=O)[O-])cc1S(=O)(=O)Cc1ccccc1`, with 96.8%.
Regarding `CSc1nc(SCC(=O)O)c2sc3nc(-c4ccccc4)c4c(c3c2n1)CCC4`, the “viability” value was 95.7%.
Then `CCCS(=O)(=O)c1nc(S(=O)(=O)c2ccc(C)cc2)c(N2CCC(O)CC2)s1`, with 103%; and `O=C(O)c1cccc2c1C(=O)c1ccc(-c3ccc(F)cc3OCc3ccccc3)cc1S2(=O)=O`, with 109%.
In the case of `Cc1nc(N2C(=O)C(=O)/C(=C(/O)c3ccccc3)C2c2ccco2)sc1C` (stereo unspecified) it was 85%; in that of `C=CCOc1ccc(/C=C2/C(=O)ON=C2C)cc1OCC`, 102%.
On to `CCCOc1ccc(/C=C2/C(=O)ON=C2C)cc1OCC`, for which the “viability” value is 105%.
For the molecule `CCc1cc(=O)oc2cc(OCC(=O)NCCCn3ccnc3)c(Cl)cc12`, the “viability” value was 98.5%.
In the case of `CC1(C)CC(=O)C(=Cc2cn(CCC#N)nc2-c2ccc(F)cc2)C(=O)C1` it was 105%; in that of `CCOc1cc(/C=C2\NC(=O)NC2=O)cc([N+](=O)[O-])c1O`, 112%.
Then `COc1ccc2c(c1)Cc1cc(NC(=O)c3ccccc3-c3ccccc3C(=O)O)ccc1-2`, with 95.3%.
Then `COc1ccc(NC(=O)Nc2c(O)ccc3ccccc23)cc1`, with 94.1%; and `O=C(NCCCl)NNC(=O)c1cc2ccccc2cc1O`, with 94.7%; and `COc1ccccc1NC(=O)NNC(=O)c1cc2ccccc2cc1O`, with 84.9%.
In the case of `O=C1c2ccccc2C(O)(c2ccccc2)N1c1ccc([N+](=O)[O-])cc1Cl` (stereo unspecified), the “viability” value is 90.8%.
As for `CCC1(C)Cc2c(sc3[nH]c(=O)[nH]c(=O)c23)CS1` (stereo unspecified), the “viability” value was 104%.
`CC1(C)Cc2c(sc3nc4n(-c5ccccc5)c(=O)c(CCC(=O)O)nn4c(=O)c23)CO1`: the “viability” value is 108%.
Then `CCOc1cc(/C=N/N=C2/NC(=O)C(CC(=O)O)S2)ccc1OCc1ccccc1Cl` (stereo unspecified), with 100%; and `COc1ccccc1N1CCN(/N=C/c2cccc(OC)c2O)CC1`, with 99.3%.
On to `CCOc1ccccc1CNc1ccc(O)cc1`, for which the “viability” value was 96.2%.
`Oc1ccc(NCc2ccccc2OCc2ccccc2F)cc1`: the “viability” value was 97.6%.
Then `C=CCOC(=O)C1=C(C)N=c2s/c(=C3\C(=O)N(CC(=O)O)c4ccccc43)c(=O)n2C1c1ccc(OC)cc1` (stereo unspecified), with 105%; and `COC(=O)C1=CN(c2cccc(C)c2)C=C(C(=O)OC)C1c1cc(OC)c(O)c([N+](=O)[O-])c1`, with 96.7%; and `COc1ccc(/C=c2\sc3nc(=O)c(C)nn3c2=O)c(OC)c1`, with 100%.
Then `CCOC(=O)c1c(/N=C/c2cccc([N+](=O)[O-])c2O)sc(C)c1C`, with 105%.
Consider `Cc1ccc(S(=O)(=O)Nn2c(C)ccc2C)cc1`, for which the “viability” value was 97.7%.
Then `Cc1ccc(C(c2c(O)nc3n(c2=O)CCS3)c2c(O)nc3n(c2=O)CCS3)cc1`, with 97.4%.
With `NS(=O)(=O)c1ccc(N=Nc2c(O)c(C(=O)O)cc3ccccc23)cc1`, the “viability” value is 117%.
Then `CC(=O)N1c2ccc(S(=O)(=O)N(C)CC(=O)NCc3ccc(C)cc3)cc2CC1C` (stereo unspecified), with 89.4%; and `COc1cc(/C=C/c2[nH]c(=O)[nH]c(=O)c2[N+](=O)[O-])cc([N+](=O)[O-])c1O`, with 92.2%; and `CCCOc1ccc(C(=O)N/N=C/c2ccc(-c3ccc(S(=O)(=O)Nc4ncccn4)cc3)o2)cc1`, with 97.5%.
Then `O=C(/C=C/Nc1ccc(S(=O)(=O)Nc2ncccn2)cc1)c1cccs1`, with 106%.
`O=C1NN(c2ccccc2)C(=O)/C1=C/c1ccc(-c2ccc(C(=O)O)cc2)o1`: the “viability” value is 108%.
In the case of `Nc1nc2ncc(C(=O)c3cc(Cl)cc(Cl)c3O)cc2s1` it was 95.3%; in that of `C=CCn1c(=O)c(CCC(=O)Nc2ccc(N3CCOCC3)cc2)nc2cc(C(F)(F)F)ccc21`, 90.6%; in that of `CC1(OC(=O)c2ccco2)C(=O)C=C2C=C(C3CC3)OC=C2C1=O` (stereo unspecified), 96.2%.
For the molecule `C/C(=N/NC(=O)c1cc(O)c(O)c(O)c1)c1ccc([N+](=O)[O-])cc1`, the “viability” value was 99.6%.
In the case of `O=C(NC1CCCCC1)c1cc2ccccc2cc1O`, the “viability” value is 94.5%.
For the molecule `O=C(CCC1CCCC1)NNC(=O)c1cc2ccccc2cc1O`, the “viability” value is 87.1%.
In the case of `Cc1cc(C)c2nc(N3C(=O)C(O)=C(C(=O)c4ccco4)C3c3ccc(O)cc3)sc2c1` (stereo unspecified) it was 96.7%.
Consider `O=C(CNS(=O)(=O)c1ccc2ccccc2c1)OCC(=O)c1ccc(Br)s1`, for which the “viability” value was 93.8%.
Then `O=C(c1ccccc1)c1ccc(OCC(O)CN2CCN(S(=O)(=O)N3CCCCC3)CC2)cc1` (stereo unspecified), with 87.1%; and `CC(C)c1ccc(Nc2ccc(C(=O)O)cc2[N+](=O)[O-])cc1`, with 101%; and `CCc1nnc(N/N=C/c2ccc(N3CCC(C)CC3)c([N+](=O)[O-])c2)n1N`, with 89.8%.
Regarding `COc1ccc(C2CC(c3ccccc3)=NN2c2ccc(Cl)c(C(=O)O)c2)cc1` (stereo unspecified), the “viability” value was 91.2%.
Then `O=C(CCN1C(=O)/C(=C\C=C\c2ccccc2)SC1=S)Nc1ccccc1C(=O)O`, with 95.4%; and `O=C1CCC/C(=N/Nc2ccc(Cl)cc2)C1`, with 89.1%; and `COc1cc(C2C(C#N)=C(N)OC3=C2C(=O)CC(C)(C)C3)c([N+](=O)[O-])cc1OC` (stereo unspecified), with 108%.
In the case of `COc1ccc2c([N+](=O)[O-])c(Cl)[nH]c2c1` it was 104%.
In the case of `Cc1[nH]c2ccccc2c1C1=CC(=O)C=CC1=O` it was 89.9%; in that of `CC(=O)N1CCN(c2ccc(NCc3ccc(Br)o3)cc2)CC1`, 106%; in that of `Cc1nc2nc(-c3cccs3)cn2nc1C`, 95.6%.
For `CCCCCCCC1=NN(c2ccc(S(=O)(=O)O)cc2)C(=O)C1N=O` (stereo unspecified), the “viability” value is 100%.
As for `COC(=O)c1ccc(N2NC(=O)/C(=C/c3ccc(OC)c(OC)c3)C2=O)cc1`, the “viability” value was 98.2%.
In the case of `O=C1NN(c2ccccc2)C(=O)/C1=C\c1cccc(OC(=O)c2cccs2)c1` it was 103%; in that of `COCCNC(=O)Nc1ccc2nc(-c3ccco3)c(-c3ccco3)nc2c1`, 102%.
Then `CN=c1scc(C)n1/N=C/c1ccc(O)c(O)c1O`, with 95.4%; and `Cc1cccc(N/N=C/c2ccc(O)c(O)c2O)c1`, with 103%.
As for `Cc1nc2ccccc2c(=O)n1/N=C/c1ccc(O)c(O)c1O`, the “viability” value was 99.3%.
In the case of `Oc1ccc(/C=N/N2CCOCC2)c(O)c1O` it was 102%; in that of `C#CCOc1ccc(/C=C2/C(=O)ON=C2C)cc1Cl`, 98.1%; in that of `O=C1CCNc2cc3ccccc3cc21`, 83.9%.
With `COc1ccc(C2C(C#N)=C(N)Oc3c2c(C)nn3-c2ccccc2)cc1Cn1nc(C)c([N+](=O)[O-])c1C` (stereo unspecified), the “viability” value was 94.7%.
In the case of `O=c1[nH]n2c(=O)c3c([nH]c2c1N=Nc1cccc(C(F)(F)F)c1)CCCC3` it was 101% [at 20 µM]; in that of `O=c1oc2ccccc2c(O)c1/C=C1\C=Nc2ccccc21`, 91.5%.
In the case of `CCOc1ccc(N2C(=O)C(Cl)=C(N3CCOCC3)C2=O)cc1` it was 98.1%; in that of `COC(=O)c1c(C)c2c(C)cc3ccccn3c-2c1C(=O)OC`, 101%; in that of `Cc1c(CCC(=O)O)c(=O)oc2c(C)c(OCc3cc4c(cc3Cl)OCO4)ccc12`, 94.4%.
